Compound activity from PubChem.
The list is not random: actives were taken first. Their share in the collection is about 14%.
Giardia FBPA inh – inhibitors of Giardia lamblia fructose-1,6-bisphosphate aldolase. A8B2U2. purified Giardia FBPA. Potency, µM (titrated, usually from 59.6 µM), for the others: at the highest dose activity, negative = inhibition, usual class: inhibitors. 290,000 compounds, 0.71% hits. AID 2451; note: potency is the fitted concentration of half-maximal effect; % is set by controls: 0 for no effect and ±100 for the full control effect; nearly all actives have a fitted effect of over 55% in size
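Giardia FBPA (40 nM reagent) was preincubated 10 min at RT with compound (up to 57.5 uM final), then substrate plus GAPDH/TPI/NAD/arsenate coupling system with diaphorase/resazurin was added; resorufin fluorescence (525/598 nm) was read after 20 min.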
Shiga inhibitor – blocks Shiga toxin action in Vero cells. Vero cells, Shiga toxin protein synthesis inhibition reporter. inhibition, % at 38.7 µM. 290,000 compounds, 9.2% hits; in the data active = inhibition mostly above about 28%, no sharp cut-off; inactive = mostly below about 43%; note: 0% is about no effect
LmPK inhibitor – inhibitors of Leishmania mexicana pyruvate kinase; Q27686; AID 1721; purified LmPK, Kinase-Glo ATP luminescence, 1 h; 290,000 compounds, 0.37% hits; Potency, µM (doses to about 57.5 µM), for inactives: at the highest dose activity change, negative = inhibition, usual class: inhibitors; note: potency is the fitted concentration of half-maximal effect; % is set by controls: 0 for no effect and ±100 for the full control effect
Target sequence (Q27686 whole entry, looked up): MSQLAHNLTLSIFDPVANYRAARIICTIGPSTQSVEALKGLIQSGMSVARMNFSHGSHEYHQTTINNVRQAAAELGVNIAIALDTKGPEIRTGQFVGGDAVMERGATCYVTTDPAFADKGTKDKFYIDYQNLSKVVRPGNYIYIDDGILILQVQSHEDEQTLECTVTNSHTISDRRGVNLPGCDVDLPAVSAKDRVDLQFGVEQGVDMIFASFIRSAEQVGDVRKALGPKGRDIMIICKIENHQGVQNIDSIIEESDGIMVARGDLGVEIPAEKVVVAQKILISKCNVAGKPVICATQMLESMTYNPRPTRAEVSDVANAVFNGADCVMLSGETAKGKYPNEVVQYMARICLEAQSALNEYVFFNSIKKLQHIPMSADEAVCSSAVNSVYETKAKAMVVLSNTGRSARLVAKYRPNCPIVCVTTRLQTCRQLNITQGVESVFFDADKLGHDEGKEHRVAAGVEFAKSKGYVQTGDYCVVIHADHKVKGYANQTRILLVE
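Screened at intermediate enzyme activity to detect both inhibitors and activators: LmPK at 0.1 nM, with a 0.5 nM enzyme column as activation reference. PEP 0.5 mM, ADP 0.1 mM; ATP detected by luminescence after 1 h.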
NS1 inh – inhibitors of influenza NS1 protein function; AID 2326; 270,000 compounds, 0.4% hits; Potency, µM (titrated, usually from 46.1 µM), inactives show at the top dose activity, positive = more growth; calls by dose curve; note: potency is the fitted concentration of half-maximal effect; actives are rising curves; nearly all actives have a fitted effect of over 50% in size
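In this qHTS, NS1 from influenza A is expressed in budding yeast, where it slows growth. Cells are switched from glucose to 2% galactose medium (pH 6.0, -URA), treated with compound, and growth recovery is read at OD600.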
CHX counter – counter-screen hit for Shiga toxin inhibitors, cycloheximide. cell reporter, cycloheximide protein synthesis inhibition counterscreen. max response, %. 300,000 compounds, 12% hits. AID 2314; in the data active = max response mostly above about 13%, no sharp cut-off; inactive = mostly below about 14%; note: read at 38.3 µM for the half of the compounds with a filed dose; 0% is about no effect
Numbers without * were called inactive; ? = inconclusive; / = not tested or not shown; [ ] = another dose, or the depositor's remark. Unless noted, calls come from the whole dose curve; as a rule, active = well fitted curve in the direction sought with a large enough effect; inconclusive = small, poorly fitted or top-dose-only effect, or another doubt; inactive = no such curve, though single readings can be large; an effect the other way counts as inactive or inconclusive.

SMILES	Giardia FBPA inh	Shiga inhibitor	LmPK inhibitor	NS1 inh	CHX counter
O=C(NCCC(=O)N1CCc2ccccc21)c1ccco1	-2%	76*	2%	5%	30*
CC1CCC2C(=O)N3C(CCC(C)[C@H]3c3cccc(N4CCCC4=O)c3)C(=O)N2C1c1cccc(N2CCCC2=O)c1 (stereo not given in full)	-2%[12.9 µM]	/	/	/	/
CCOC(=O)N/N=C1/C[C@@H](O)[C@@H](O)[C@@H]2[C@@H]3C(=O)N(Cc4ccccc4)C(=O)[C@H]3CC[C@@H]12	-1%[12.9 µM]	/	/	/	/
O=C(/C=C/c1ccco1)N/C(=C\c1ccccc1)C(=O)NCCc1nc2ccccc2[nH]1	5%	37*	-2%	-16%	9
N#Cc1ccc(CS(=O)(=O)c2nc3ccccc3s2)cc1	-2%	/	/	/	/
O=C(CCn1cnnn1)Nc1ccc(F)cc1	2%	66*	-9%	6%	26*
O=[N+]([O-])c1ccc(/C([O-])=C(/C(=S)Nc2ccccc2F)[n+]2ccccc2)cc1	-8%	16	-4%	/	4
O=C(O)c1ccc(N/N=C/c2c[nH]c3ccccc23)cc1	-5%	2	6%	4%	9
O=C(Nc1ccccc1O)c1ccc(Cl)cc1	-8%	95*	-16%	-70%	42*
NC(=O)c1ccccc1NC(=O)/C=C/c1ccc(Cl)cc1	7%	90*	-15%	-6%	48*
Cc1cc(Nc2ccccc2C(=O)O)nc2nc3ccccc3c(=O)n12	-1%	-14	4%	-2%	-1
Cc1ccc(NC(=O)c2ccc(F)cc2F)cc1NS(C)(=O)=O	-3%	61*	-5%	-4%	8
O=[N+]([O-])c1ccc(COc2cccc3cccnc23)cc1	-2%	143*	-2%	0%	68*
COC(=O)c1cc(OC)c(OC)cc1NC(=O)Nc1ccc(OC)cc1	0%	-8	5%	3%	-4
Cc1cc(C(=O)NC2CCCc3c2cnn3-c2cccc(C)c2C)n(C)n1 (stereo not given)	6%	-12	2%	-8%	-1
Nc1ccccc1S[C@@H](C[N+](=O)[O-])c1ccc2c(c1)OCO2	/	/	/	-28%	/
O=c1c2ccccc2nc(-c2ccc(-c3ccccc3)cc2)n1-c1ccncc1	-1%	21	2%	-1%	26*
CC(C)Nc1nnc(SCC(=O)Nc2ccc3c(c2)C(=O)c2ccccc2C3=O)s1	-6%	70*	-1%	10%	41*
O=C(O)c1ccccc1SC1CC(=O)N(c2ccccc2)C1=O (stereo not given)	6%	3	-3%	-43%	9
Cc1cc(NC(=O)NC(=O)c2cccc(OC(F)(F)C(F)F)c2)n[nH]1	9%	69*	1%	7%	27*
COc1ccc(CN2CCNC(=O)C2CC(=O)NCC2CCOCC2)cc1C (stereo not given)	-18%	-4	-8%	1%	-2
O=C(CSc1ccccc1)Nc1ccc(N2CCOCC2)cc1	-11%	53	0%	1%	28
COC(=O)c1sc(NC(=S)NC(=O)c2ccccc2Cl)nc1C	15%	65*	-10%	14%	40*
O=C(NC(=S)NC1CCCc2ccccc21)c1ccc(F)cc1 (stereo not given)	-11%	-10	1%	-14%	8
Cc1cccc(NC(=O)c2ccc(-n3cccn3)c([N+](=O)[O-])c2)c1	-30%	49	1%	2%	32*
SMILES	Giardia FBPA inh	Shiga inhibitor	LmPK inhibitor	NS1 inh	CHX counter
OCCC1CN(Cc2cnc(-c3ccc(Cl)cc3)nc2)CCN1C1CCCC1 (stereo not given)	1%	11	-3%	5%	1
CCOc1ccccc1NC(=O)COc1cccc(-n2cnnn2)c1	8%	-7	0%	-8%	-4
Cc1onc(-c2c(Cl)cccc2Cl)c1C(O)c1ccccc1 (stereo not given)	8%	12	0%	-9%	-4
O=C(NN=C1CCCCCC1)c1ccncc1	/	3	-4%	-5%	16
COc1ccc(CNC(=O)c2ccc(C(C)(C)C)cc2)cc1	-3%	91*	-6%	5%	64*
O=C(O)c1ccc(N/N=C2/CCSc3ccc(F)cc32)cc1	-5%	34	0%	-108%	38*
O=C(COc1ccccc1)Nc1cccc(-c2nnc(-c3ccccc3)o2)c1	1%	72*	1%	-51%	20*
Cc1ccc(Nc2nc(N3CCOCC3)nc(N3CCOCC3)n2)cc1	-1%	-3	1%	-29%	14*
Clc1ccc2oc(-c3ccccc3)cc(=NCCCN3CCOCC3)c2c1	4%	93*	-4%	/	25*
N#CCC(=O)N/N=C\c1ccc(OC/C=C/c2ccccc2)cc1	-4%	30	4%	-2%	27*
CCOC(=O)c1[nH]c2ccccc2c1NC(=S)Nc1cccc(C)c1	-2%	27	-4%	17%	32*
COc1ccc(Cc2nc3ccccc3n2C)cc1	-25%	-2	0%	/	2
CC(C)(C)c1cc2c(O)c(c1)Cc1cc(C(C)(C)C)cc(c1O)Cc1cc(C(C)(C)C)cc(c1O)Cc1cc(C(C)(C)C)cc(c1O)Cc1cc(C(C)(C)C)cc(c1O)Cc1cc(C(C)(C)C)cc(c1O)Cc1cc(C(C)(C)C)cc(c1O)Cc1cc(C(C)(C)C)cc(c1O)C2	/	/	/	-9%	/
Cc1nc(NC(=O)c2ccccc2)sc1-c1csc(Nc2cccc(Cl)c2)n1	-13%	56	4%	14%	19
Cn1nnnc1SCc1nnc(-c2ccc(Cl)cc2)o1	5%	56*	5%	2%	29*
CCN(CC)S(=O)(=O)c1csc(C(=O)OCC(=O)c2ccccc2)c1	1%	41*	3%	-10%	33*
O=C(Nc1ccccc1)N1CC2(CCN(C(=O)c3ccco3)CC2)C1	-2%	/	/	/	/
Cc1c(NC(=O)COC(=O)c2cc(-c3ccc(-c4ccccc4)cc3)nc3ccccc23)c(=O)n(-c2ccccc2)n1C	5%	84*	4%	7%	57*
CCOc1ccc(C(=O)NNC2CC(=O)N(Cc3ccc(Cl)cc3)C2=O)cc1OC (stereo not given)	-1%	-4	1%	/	-5
COc1cc(C)nc(N2CCCC(C(=O)NC3CCC(C)CC3)C2)n1 (stereo not given)	1%	123	0%	?	32*
COC(=O)[C@@]1(Cc2ccccc2)[C@H]2c3cc(C(=O)N(C)C)n(Cc4cc(C)n(C)n4)c3C[C@H]2CN1C(=O)c1ccccc1	5%	/	/	/	/
CC1S/C(=N/N=C/c2ccco2)N(Cc2ccc(F)cc2)C1=O (stereo not given)	-5%	57*	-1%	-9%	30*
O=c1cc(-c2ccc(O)cc2)oc2ccccc12	3%	55*	-3%	-5%	37*
Cc1ccc(NC(=O)CCNS(=O)(=O)c2ccc3[nH]c(=O)oc3c2)c(Cl)c1	?	-8	7%	-1%	1
CCCCSc1nc(C)c(C(C)=O)cc1C#N	8%	79*	-10%	-206%	32*
O=C(NC1CCN(C(=S)Nc2ccccc2Cl)CC1)C1CCCCC1	/	-4	-10%	5%	3
Cc1cc(C(=O)COC(=O)c2ccc(O)cc2)c(C)n1CC1COc2ccccc2O1 (stereo not given)	1%	12	4%	17%	0
CC(C)c1ccc(NC(=S)Nc2ccc3[nH]c(=O)[nH]c3c2)cc1	-14%	24*	1%	-3%	14
CCOC(=O)N/N=C1/C[C@@H](O)[C@@H](O)[C@@H]2[C@@H]3C(=O)N(c4cccc(Oc5ccccc5)c4)C(=O)[C@H]3CC[C@@H]12	1%[12.9 µM]	/	/	/	/
Cc1ccc2c(c1)c(CC(NC(=O)c1ccccc1Oc1ccccc1)C(=O)O)cn2C(=O)OCc1ccccc1 (stereo not given)	18%	-6	/	/	-3
